The results in this text go back to PubChem BioAssay (Tox21).

The target of experiment [1] is Acetylcholinesterase (Homo sapiens) (UniProt P22303). As to the kind of experiment: Acetylcholinesterase (AChE) small molecule antagonists: enzyme-based qHTS assay (AID 1347397; calls by dose curve; further: nearly all actives have a fitted effect of over 55% in size). The conditions noted are these: Potency: AChE enzyme activity inhibition; outcome: AChE enzyme activity inhibition. An outline of the steps: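 In this quantitative HTS, compounds from the Tox21 10K collection were preincubated 30 min at ambient temperature with recombinant human AChE dispensed at 50 mU/mL. Hydrolysis of acetylthiocholine was then followed for 10 min by DTNB colour development.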
Acetylcholinesterase (Homo sapiens), sequence (P22303 whole entry, looked up): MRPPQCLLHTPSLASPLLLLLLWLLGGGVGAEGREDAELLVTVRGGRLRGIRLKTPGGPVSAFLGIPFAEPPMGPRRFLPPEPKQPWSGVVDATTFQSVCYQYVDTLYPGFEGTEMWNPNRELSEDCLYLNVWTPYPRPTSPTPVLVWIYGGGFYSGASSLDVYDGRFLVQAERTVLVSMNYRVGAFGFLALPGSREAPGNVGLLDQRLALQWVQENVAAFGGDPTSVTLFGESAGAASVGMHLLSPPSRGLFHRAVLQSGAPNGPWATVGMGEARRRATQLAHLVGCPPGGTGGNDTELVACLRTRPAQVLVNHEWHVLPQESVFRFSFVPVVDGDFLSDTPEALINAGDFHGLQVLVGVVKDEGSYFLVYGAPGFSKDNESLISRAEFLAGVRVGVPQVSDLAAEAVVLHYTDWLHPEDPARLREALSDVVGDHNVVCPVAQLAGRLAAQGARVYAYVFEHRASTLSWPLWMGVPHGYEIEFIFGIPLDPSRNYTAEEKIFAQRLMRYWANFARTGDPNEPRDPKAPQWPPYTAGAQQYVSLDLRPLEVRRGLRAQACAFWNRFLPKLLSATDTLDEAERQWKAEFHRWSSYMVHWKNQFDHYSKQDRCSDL
(Quantitative high-throughput screening tests each substance at several concentrations.)

Experiment [2] shares this target. The experiment in a line: Acetylcholinesterase (AChE) small molecule antagonists: fluorescence cell-based qHTS assay (AID 1347398; calls by dose curve; further: nearly all actives have a fitted effect of over 50% in size). As to conditions: Potency: AChE activity; outcome: AChE activity. An outline of the steps:
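Cells (SH-SY5Y) attached overnight, were dosed with compound or DMSO vehicle for 30 min at 37 C, and then incubated 40 min at room temperature with acetylthiocholine and Thiolite Green; green fluorescence indexed AChE activity.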

Experiment [3] shares this target. As to the kind of experiment: Acetylcholinesterase (AChE) small molecule antagonists: enzyme-based qHTS assay with human liver microsomes (AID 1347399; calls by dose curve; further: nearly all actives have a fitted effect of over 60% in size). As to conditions: Potency: qHTS inhibition; outcome: qHTS inhibition. An outline of the steps:
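Recombinant human AChE (50 mU/mL in the enzyme mix) and human liver microsomes (0.25 mg/mL final) were preincubated with compound and NADPH (0.25 mg/mL final) for 30 min at 37 C. Acetylthiocholine/DTNB was then added; thiocholine was read colorimetrically after 10 min at room temperature.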

In experiment [4] the target is Cytochrome P450 2D6 (Homo sapiens) (UniProt P10635). The experiment in a line: Cytochrome P450 Family 2 Subfamily D Member 6 (CYP2D6) small molecule antagonists: luciferase reporter qHTS assay (AID 1671196). Further: nearly all actives have a fitted effect of over 50% in size. Further: potency means the concentration at half of the fitted maximal effect. In outline:
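CYP2D6 activity was followed as luminescence from its luciferin product after a 1 h NADPH-driven reaction at room temperature. Enzyme-substrate mix and compound were pre-incubated for 10 min, and the signal was read 20 min after adding detection reagent.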
(A reporter such as luciferase makes a cellular process visible.)

In experiment [5] the target is Cytochrome P450 2C19 (Homo sapiens) (UniProt P33261). The experiment in a line: Cytochrome P450 Family 2 Subfamily C Member 19 (CYP2C19) small molecule antagonists: luciferase reporter qHTS assay (AID 1671197). Further: nearly all actives have a fitted effect of over 65% in size. Further: potency means the concentration at half of the fitted maximal effect. An outline of the steps:
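Relative luminescence units recorded 20 min after the detection reagent stopped a 1 h, 37C CYP2C19 reaction on proluciferin substrate, which was started by NADPH regeneration following 10 min room-temperature compound preincubation; ketoconazole positive control.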

Experiment [6] concerns the target Cytochrome P450 2C9 (Homo sapiens) (UniProt P11712). As to the kind of experiment: Cytochrome P450 Family 2 Subfamily C Member 9 (CYP2C9) small molecule antagonists: luciferase reporter qHTS assay (AID 1671198). Further: nearly all actives have a fitted effect of over 50% in size. Further: potency means the concentration at half of the fitted maximal effect. An outline of the steps: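 P450-Glo proluciferin substrate with CYP2C9 enzyme; 10 min RT preincubation, then NADPH regeneration 1 h at 37C; luciferin detection reagent 20 min RT, luminescence in relative luminescence units.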

In experiment [7] the target is Cytochrome P450 1A2 (Homo sapiens) (UniProt P05177). As to the kind of experiment: Cytochrome P450 Family 1 Subfamily A Member 2 (CYP1A2) small molecule antagonists: luciferase reporter qHTS assay (AID 1671199). Further: nearly all actives have a fitted effect of over 50% in size. Further: potency means the concentration at half of the fitted maximal effect. An outline of the steps: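 Luminescence from luciferin formed by CYP1A2 from a proluciferin substrate, read 20 min after detection reagent. Compound was pre-incubated 10 min with enzyme-substrate, and reaction started with NADPH regeneration solution for 1 h at room temperature; furafylline control.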
Cytochrome P450 1A2 (Homo sapiens), sequence (P05177 whole entry, looked up): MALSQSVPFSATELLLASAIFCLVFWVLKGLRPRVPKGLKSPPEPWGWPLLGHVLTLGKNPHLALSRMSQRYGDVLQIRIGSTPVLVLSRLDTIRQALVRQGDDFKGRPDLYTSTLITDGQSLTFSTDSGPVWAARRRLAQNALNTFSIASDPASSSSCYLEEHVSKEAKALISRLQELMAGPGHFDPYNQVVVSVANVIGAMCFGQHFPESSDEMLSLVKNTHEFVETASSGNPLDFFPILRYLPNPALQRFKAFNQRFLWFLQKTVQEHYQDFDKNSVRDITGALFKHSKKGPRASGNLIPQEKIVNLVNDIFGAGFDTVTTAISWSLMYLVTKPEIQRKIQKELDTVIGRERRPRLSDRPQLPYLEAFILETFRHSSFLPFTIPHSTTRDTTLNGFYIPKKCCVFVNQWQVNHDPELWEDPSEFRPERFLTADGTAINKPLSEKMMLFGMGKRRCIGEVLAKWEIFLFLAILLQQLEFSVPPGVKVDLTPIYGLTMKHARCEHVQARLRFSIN

Experiment [8] concerns the target Voltage-gated inwardly rectifying potassium channel KCNH2 (Homo sapiens) (UniProt Q12809). The experiment in a line: Human Ether-a-go-go-Related Gene (hERG) channel small molecule antagonists: fluorescence cell-based qHTS assay (AID 1671200). Further: nearly all actives have a fitted effect of over 50% in size. Further: potency means the concentration at half of the fitted maximal effect. An outline of the steps: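 Thallium served as the potassium surrogate; its influx into dye-loaded U2OS cells carrying the channel was measured by fluorescence over 2 min.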
On the technique in general: hERG is a cardiac potassium channel; its block is linked to QT prolongation.

Experiment [9] concerns the target Cytochrome P450 3A4 (Homo sapiens) (UniProt P08684). As to the kind of experiment: Cytochrome P450 Family 3 Subfamily A Member 4 (CYP3A4) small molecule antagonists: luciferase reporter qHTS assay (AID 1671201). Further: nearly all actives have a fitted effect of over 50% in size. Further: potency means the concentration at half of the fitted maximal effect. In outline:
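Relative luminescence units after 20 min with luciferin detection reagent served as read-out. Beforehand, CYP3A4 turned over a proluciferin substrate for 1 h at room temperature with NADPH regeneration, following 10 min compound preincubation.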

“And” between values parts separate entries of the source, which are not always exact repeats. Equal entries are not always repeated. Results filed as inconclusive are left out. More than one record can exist for a structure, and the calls need not agree. The source made the active and inactive calls. Unless noted, the call rests on the fitted dose curve; in most records, active means well fitted curve in the direction sought with a large enough effect in the repeat runs; inconclusive means weak or mixed curves; inactive means no such curve, though single readings can be large; an effect the other way counts as inactive or inconclusive.

Cytochrome P450 2C19 (Homo sapiens), sequence (P33261 whole entry, looked up): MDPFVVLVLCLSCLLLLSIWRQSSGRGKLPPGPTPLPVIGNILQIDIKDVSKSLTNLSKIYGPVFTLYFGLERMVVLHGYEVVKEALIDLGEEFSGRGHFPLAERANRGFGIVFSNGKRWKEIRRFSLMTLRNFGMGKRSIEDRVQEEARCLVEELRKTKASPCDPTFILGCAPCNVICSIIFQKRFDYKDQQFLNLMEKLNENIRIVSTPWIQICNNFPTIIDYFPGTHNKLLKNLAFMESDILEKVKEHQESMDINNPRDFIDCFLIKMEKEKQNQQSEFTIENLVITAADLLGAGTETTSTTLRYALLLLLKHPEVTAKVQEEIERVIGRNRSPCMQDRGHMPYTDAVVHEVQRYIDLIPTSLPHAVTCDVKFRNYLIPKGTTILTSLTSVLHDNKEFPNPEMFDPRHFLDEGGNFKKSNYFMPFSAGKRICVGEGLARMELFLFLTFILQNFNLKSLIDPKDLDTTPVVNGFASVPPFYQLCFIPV
Voltage-gated inwardly rectifying potassium channel KCNH2 (Homo sapiens), sequence (Q12809 whole entry, looked up): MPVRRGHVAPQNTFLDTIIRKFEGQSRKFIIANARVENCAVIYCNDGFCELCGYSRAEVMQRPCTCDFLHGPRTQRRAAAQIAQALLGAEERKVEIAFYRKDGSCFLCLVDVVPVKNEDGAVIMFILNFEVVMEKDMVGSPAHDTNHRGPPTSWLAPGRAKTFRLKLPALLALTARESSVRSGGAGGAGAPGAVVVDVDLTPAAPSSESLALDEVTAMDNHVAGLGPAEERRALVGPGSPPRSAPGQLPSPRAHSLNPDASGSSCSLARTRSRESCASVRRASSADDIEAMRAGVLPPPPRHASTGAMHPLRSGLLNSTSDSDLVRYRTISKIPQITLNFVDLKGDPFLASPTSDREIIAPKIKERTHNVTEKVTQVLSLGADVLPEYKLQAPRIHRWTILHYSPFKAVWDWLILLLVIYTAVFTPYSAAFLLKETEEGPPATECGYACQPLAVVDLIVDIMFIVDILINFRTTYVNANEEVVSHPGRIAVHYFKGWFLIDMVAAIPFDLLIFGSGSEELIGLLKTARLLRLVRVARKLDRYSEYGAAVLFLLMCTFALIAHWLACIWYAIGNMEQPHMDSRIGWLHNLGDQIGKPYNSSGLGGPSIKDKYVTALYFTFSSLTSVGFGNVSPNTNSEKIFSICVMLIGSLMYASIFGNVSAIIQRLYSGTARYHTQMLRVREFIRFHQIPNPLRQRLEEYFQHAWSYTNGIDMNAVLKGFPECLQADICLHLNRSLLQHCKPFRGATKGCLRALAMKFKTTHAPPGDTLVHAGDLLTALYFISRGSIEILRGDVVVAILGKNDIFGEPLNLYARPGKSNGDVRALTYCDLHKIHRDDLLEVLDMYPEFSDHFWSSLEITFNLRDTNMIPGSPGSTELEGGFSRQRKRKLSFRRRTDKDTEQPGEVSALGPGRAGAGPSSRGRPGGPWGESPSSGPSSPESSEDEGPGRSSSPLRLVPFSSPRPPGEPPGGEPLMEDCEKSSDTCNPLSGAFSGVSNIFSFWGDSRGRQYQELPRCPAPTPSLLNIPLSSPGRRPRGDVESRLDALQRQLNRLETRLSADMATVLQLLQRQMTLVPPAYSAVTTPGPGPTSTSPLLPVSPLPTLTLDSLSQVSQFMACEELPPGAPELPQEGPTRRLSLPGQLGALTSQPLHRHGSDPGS
Cytochrome P450 3A4 (Homo sapiens), sequence (P08684 whole entry, looked up): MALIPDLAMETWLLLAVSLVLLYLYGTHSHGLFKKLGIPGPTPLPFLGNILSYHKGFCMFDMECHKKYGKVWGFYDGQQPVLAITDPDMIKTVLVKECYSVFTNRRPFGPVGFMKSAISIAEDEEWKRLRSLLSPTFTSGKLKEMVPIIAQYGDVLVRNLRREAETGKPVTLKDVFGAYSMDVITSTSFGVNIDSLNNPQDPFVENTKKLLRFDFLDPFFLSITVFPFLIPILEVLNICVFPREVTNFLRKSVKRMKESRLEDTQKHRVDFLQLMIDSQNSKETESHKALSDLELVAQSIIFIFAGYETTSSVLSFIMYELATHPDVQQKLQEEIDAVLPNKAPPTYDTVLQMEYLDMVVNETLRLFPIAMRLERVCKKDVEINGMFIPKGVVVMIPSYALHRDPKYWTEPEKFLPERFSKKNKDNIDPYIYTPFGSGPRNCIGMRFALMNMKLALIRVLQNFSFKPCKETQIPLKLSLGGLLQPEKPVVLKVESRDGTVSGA
Cytochrome P450 2C9 (Homo sapiens), sequence (P11712 whole entry, looked up): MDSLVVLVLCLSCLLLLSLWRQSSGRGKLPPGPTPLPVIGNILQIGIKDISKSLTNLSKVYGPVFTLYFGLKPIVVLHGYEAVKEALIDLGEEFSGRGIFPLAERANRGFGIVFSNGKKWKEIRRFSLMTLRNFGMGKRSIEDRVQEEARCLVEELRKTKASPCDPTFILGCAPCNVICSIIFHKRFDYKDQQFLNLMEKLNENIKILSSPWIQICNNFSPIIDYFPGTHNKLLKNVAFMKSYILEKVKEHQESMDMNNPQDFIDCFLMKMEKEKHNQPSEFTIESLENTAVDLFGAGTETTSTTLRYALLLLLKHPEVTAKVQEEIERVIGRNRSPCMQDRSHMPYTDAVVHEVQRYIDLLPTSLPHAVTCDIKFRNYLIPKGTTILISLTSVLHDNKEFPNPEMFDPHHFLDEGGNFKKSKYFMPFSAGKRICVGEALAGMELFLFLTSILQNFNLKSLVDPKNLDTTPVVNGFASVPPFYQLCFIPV
Cytochrome P450 2D6 (Homo sapiens), sequence (P10635 whole entry, looked up): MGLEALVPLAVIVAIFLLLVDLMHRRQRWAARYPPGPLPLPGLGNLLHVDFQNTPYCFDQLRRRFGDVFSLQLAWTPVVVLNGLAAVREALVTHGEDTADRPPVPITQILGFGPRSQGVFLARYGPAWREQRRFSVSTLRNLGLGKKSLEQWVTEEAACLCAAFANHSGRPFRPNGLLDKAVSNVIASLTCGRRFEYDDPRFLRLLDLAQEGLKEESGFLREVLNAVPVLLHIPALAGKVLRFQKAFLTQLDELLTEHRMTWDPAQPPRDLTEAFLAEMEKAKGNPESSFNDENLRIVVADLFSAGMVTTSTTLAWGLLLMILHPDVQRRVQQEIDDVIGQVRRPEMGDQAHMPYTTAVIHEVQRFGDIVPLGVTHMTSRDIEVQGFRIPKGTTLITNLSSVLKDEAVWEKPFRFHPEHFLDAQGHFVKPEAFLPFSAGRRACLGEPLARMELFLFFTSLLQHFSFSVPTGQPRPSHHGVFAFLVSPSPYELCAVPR

For `O=C1NC(=O)C(=O)C(=O)N1`, the Potency result in experiment [1], in experiment [2], in [3], in [4], in experiment [5] and in experiment [6] was “inactive” each time. Moreover, the Potency entry in [7], in experiment [8] and in experiment [9] was “inactive” each time.

For the compound `C#CC(O)(C=CCl)CC` (stereo not given), the Potency result in experiment [1], in experiment [2], in experiment [3], in [4], in experiment [5] and in [6] was “inactive” in each case. For the same compound, the Potency result in experiment [7], in experiment [8] and in experiment [9] was “inactive” throughout.

`CC[N+]1(C)CCCC(OC(=O)C(O)(c2ccccc2)c2ccccc2)C1` (stereo not given): the Potency result in [1], in experiment [2], in experiment [3], in [5], in [7] and in [8] was “inactive” throughout. Further, the Potency entry in experiment [9] is “inactive”. Moreover, the Potency in [4] was 2.75 µM (active).

Consider `CCC(C)Cl` (stereo not given), for which the Potency entry in experiment [1], in experiment [2], in experiment [3], in experiment [4], in experiment [5] and in experiment [6] was “inactive” in each case. Further, the Potency entry in experiment [8] and in [9] was “inactive” each time.

For `CC(=O)OC(c1ccccc1)C(Cl)(Cl)Cl` (stereo not given), the Potency result in experiment [1], in experiment [2], in experiment [3], in experiment [4], in [5] and in [7] was “inactive” throughout. For the same compound, the Potency entry in [9] was “inactive”.

Regarding `C=CCSSCC=C`, the Potency entry in experiment [1], in experiment [2], in experiment [3], in experiment [4], in experiment [8] and in [9] was “inactive” throughout. Moreover, the values for the Potency in experiment [5] and in experiment [7] were 7.96 µM (active) and 31.7 µM (active), respectively.

Regarding `CC(C)[C@@H](C(=O)O[C@@H](C#N)c1cccc(Oc2ccccc2)c1)c1ccc(Cl)cc1`, the Potency result in [1], in experiment [2], in [3], in [7], in [8] and in experiment [9] was “inactive” throughout. The Potency in experiment [4] was 32.2 µM (active) and inactive; in [5], 9.07 µM (active) and 31.7 µM (active); in [6] it was 7.21 µM (active) and 12.6 µM (active).

For the compound `CN1C(=O)CN=C(c2ccccc2)c2cc([N+](=O)[O-])ccc21`, the Potency entry in [1], in [2], in experiment [3], in experiment [4], in experiment [5] and in experiment [7] was “inactive” each time. The Potency entry in [8] and in experiment [9] was “inactive” each time.

For the compound `OCCSSCCO`, the Potency entry in experiment [1], in experiment [2], in experiment [3], in [4], in [8] and in experiment [9] was “inactive” throughout. Moreover, in experiment [5], the Potency was 56.4 µM (active).

For the compound `CC(C)CCCCCCCOC(=O)c1ccccc1C(=O)OCCCCCCCC(C)C`, the Potency entry in experiment [1], in [2], in experiment [3], in [4], in experiment [5] and in experiment [7] was “inactive” each time. For the same compound, the Potency entry in experiment [8] and in [9] was “inactive” in each case.

Take `NC(=S)c1c(Cl)cccc1Cl`: the Potency entry in experiment [1], in [2], in [3], in [4], in experiment [5] and in experiment [8] was “inactive” each time. Besides, the Potency in experiment [7] and in [9] was 28.3 µM (active) throughout.

On to `O=C(NC(=O)c1cc(F)c(F)cc1Cl)Nc1cc(F)ccc1N1CCC(C(=O)O)CC1`, for which the Potency result in experiment [1], in experiment [2], in [3], in experiment [4], in experiment [5] and in experiment [7] was “inactive” throughout. For the same compound, the Potency result in experiment [8] and in experiment [9] was “inactive” in each case.

With `CCCC[P+](CC)(CCCC)CCCC` (tested in a mixture with another compound), the Potency result in experiment [1], in experiment [2], in [3], in experiment [6], in [7] and in experiment [9] was “inactive” each time. Besides, the results for the Potency in experiment [4] and in [8] were 0.0716 µM (active) and 24.7 µM (active), respectively.

For the compound `CCOc1cccc(C2(N3CCN(c4ccccc4)CC3)CCC(C)CC2)c1` (stereo not given), the outcome in experiment [1], in [2] and in [3] was inactive. Also, the Potency entry in experiment [4], in experiment [5], in experiment [8] and in [9] was “inactive” in each case. Also, in [7], the Potency is 20 µM (active).

Regarding `O=P(OCC(Br)CBr)(OCC(Br)CBr)OCC(Br)CBr` (stereo not given), the Potency entry in experiment [1], in experiment [2] and in experiment [3] was “inactive” each time. Moreover, the Potency was 20.3 µM (active) and 26.8 µM (active) in experiment [4]; 3.6 µM (active) and 4.25 µM (active) in experiment [5]; 16.1 µM (active) and 16.9 µM (active) in [6]; 7.19 µM (active) and 9.52 µM (active) in experiment [7]; 12.5 µM (active) and 18.5 µM (active) in experiment [8]; 2.55 µM (active) and 7.56 µM (active) in [9].

Consider `SCc1ccccc1`, for which the Potency result in experiment [1], in experiment [2], in experiment [3], in [4] and in experiment [9] was “inactive” in each case. For the same compound, the Potency in experiment [5] was 7.31 µM (active); in experiment [6], 36.6 µM (active); in experiment [7] it was 32.6 µM (active).

For the compound `CCC1(CC)C(=O)NC(=O)NC1=O`, the Potency entry in experiment [1], in experiment [2], in experiment [3], in experiment [4], in [6] and in [7] was “inactive” each time. Also, the Potency result in experiment [8] and in [9] was “inactive” each time.

Take `CCOC(=O)C1OC1(C)c1ccccc1` (stereo not given): the Potency result in [1], in [2], in [3], in experiment [8] and in [9] was “inactive” throughout. In addition, the Potency was 71.6 µM (active) and inactive in experiment [4]; 35.9 µM (active) and 71 µM (active) in experiment [5].
